Where “and” joins values, the source holds several entries; their conditions need not be identical. Equal values may be shown once. About 37,000 (12%) of roughly 300,000 compounds were called active. This is one part of a sample in which actives are shown more often than they occur. No stated cut-off is given here; in the data, active means max response mostly above about 13% (no sharp cut-off); inactive means mostly below about 14%.

The nature of this assay: Cycloheximide Counterscreen for Small Molecule Inhibitors of Shiga Toxin. Further: read at 38.3 µM for the half of the compounds with a filed dose; 0% is about no effect. Conditions: cell reporter, cycloheximide protein synthesis inhibition counterscreen; hits give high values. (A counterscreen serves to expose hits that act by an unwanted route or on another target.)
Take `COc1ccccc1NC(=O)CCN1CCN(c2ccc(Cl)cc2)CC1`: the max response is -0.528% (inactive). For the compound `CCc1ccc(C(=O)NN=C2CCCCCC2)s1`, the max response was 33% (active). With `COc1ccc(C(C(O)C(=O)c2c[nH]c3ccccc23)N2CCN(c3ccccc3)CC2)cc1` (stereo unspecified), the max response was 11.6% (active).

As to `C=CCn1c(SCc2ccc(Cl)c(Cl)c2)nnc1C(CO)NC(=O)c1ccc(OC)cc1` (stereo unspecified), the max response is 3.34% (inactive).

For the compound `CSc1nnc(NC(=O)c2nc(S(=O)(=O)Cc3ccc(C)cc3)ncc2Cl)s1`, the max response is 63.3% (active). With `CC(C)C[C@@H](NC(=O)[C@H]1CCCN1C(=O)Cc1ccccc1)C(N)=O` the figure was 8.92% (inactive); with `O=[N+]([O-])c1ccccc1Nc1ccc(O)cc1`, -1.56% (inactive). To `CN(C)CCCN(C(=O)c1ccc(S(=O)(=O)N2CCCCCC2)cc1)c1nc2ccc(Br)cc2s1` belongs 11.5% (active). To `CCOc1ccc(N(CC(=O)Nc2ccccc2F)S(=O)(=O)c2c(C)[nH]c(=O)[nH]c2=O)cc1` belongs 9.46% (inactive); to `CCOC(=O)N1CCN(Cc2nnc(-c3ccccc3Cl)o2)CC1`, -1.64% (inactive); to `COc1ccc(C(=O)NC(C)Cn2nc(C)cc2C)cc1OC1CCN(C(C)=O)CC1` (stereo unspecified), -1.29% (inactive).

As to `CC1CCCCC1NC(=O)CCS(=O)(=O)c1ccc2c(c1)NC(=O)CO2` (stereo unspecified), the max response is -2.74% (inactive). Consider `COc1ccc(/C=C/C(=O)Nc2ccc(C)cc2)cc1S(=O)(=O)N1CCOCC1`, for which the max response was 10.5% (inactive). With `CN(Cc1ccccc1)C(=O)c1ccc(NC2=NC3CS(=O)(=O)CC3S2)cc1` (stereo unspecified) the figure was 0.883% (inactive). Turning to `O=C(O)CSc1nccc2ccccc12`, the max response is 2.48% (inactive). For the compound `O=C(NCc1ccc(Cl)cc1)c1cc(=O)nc2sc(-c3ccccc3)nn12`, the max response was -4.5% (inactive). To `Cc1cc(Nc2ccccc2)n(CCC#N)n1` belongs -3.59% (inactive). As to `CCCSc1nc(NCc2ccco2)c2c3c(sc2n1)COC(C)(CC)C3` (stereo unspecified), the max response is 24.2% (inactive).

With `CCc1c(C)nc2c(OC)cccc2c1Cl`, the max response is 10.5% (active). Take `CC(C)(C)NC(=O)NC(=O)COC(=O)Cc1c(F)cccc1Cl`: the max response is 6.65% (inactive).

On to `Cc1cccc(/C(N)=N/OC(=O)c2ccccc2Cl)c1`, for which the max response was 37% (active).

As to `Cc1ccccc1-n1c(C)cc(/C=C2\NC(=O)NC2=O)c1C`, the max response was 52% (active). As to `COc1ccc2ccccc2c1CNc1nnnn1C`, the max response is -2.6% (inactive).

For the compound `CCCCNC(=O)CN1C(=O)NC(Cc2ccccc2)(Cc2ccccc2)C1=O`, the max response is -4.58% (inactive).

Regarding `CCN(CC)CCNC(=O)c1sc2ncn(CC(=O)Nc3ccc(C)c(Cl)c3)c(=O)c2c1C`, the max response was -6.12% (inactive). Turning to `O=c1onc(-c2c(F)cccc2F)n1-c1ccccc1Cl`, the max response was -4.66% (inactive).

For `Oc1ccccc1-c1cc(-c2ccc(Cl)cc2)n[nH]1`, the max response is 29% (active).

As to `OC(COCCC12CC3CC(CC(C3)C1)C2)CN1CCCCC1` (stereo unspecified), the max response is -4.31% (inactive). On to `CC(Cc1cccs1)NC(=O)NC1CCCCC1` (stereo unspecified), for which the max response was 12% (inactive). As for `CONC(=O)c1cc(OCC(F)(F)F)ccc1OCC(F)(F)F`, the max response was -3.39% (inactive). With `O=C(CN(c1ccccc1)S(=O)(=O)c1ccc(Cl)cc1)Nc1ccccc1C(=O)N1CCCC1` the figure was -1.5% (inactive); with `COC(=O)C1(CCSC)NC(c2ccc(OC)cc2OC)C2C(=O)N(c3cccc(C(C)=O)c3)C(=O)C21` (stereo unspecified), -3.66% (inactive). Take `C/C(=N/NS(=O)(=O)c1ccccc1)c1ccc(NC(=O)C(F)(F)F)cc1`: the max response was 1.13% (inactive). As for `c1ccc(Nc2nc(N3CCOCC3)c3ccccc3n2)cc1`, the max response was 3.89% (inactive). Turning to `O=C1C(=O)N(CC2COc3ccccc3O2)c2ccccc21` (stereo unspecified), the max response was -1.34% (inactive). Regarding `CCOC(=O)CNC(=O)/C=C/c1c(Cl)cccc1Cl`, the max response was -3.14% (inactive). Regarding `Cc1ccc(C(=O)NC23CC4CC(CC(C4)C2)C3)c(Cl)c1`, the max response was 11.3% (inactive). For the compound `Cc1cccc(N2CCN(S(=O)(=O)c3ccc4[nH]c(=O)c(=O)[nH]c4c3)CC2C)c1` (stereo unspecified), the max response is -2.14% (inactive). Turning to `O=C(CSc1nc2ccccc2o1)N1c2ccccc2Sc2ccc(Cl)cc21`, the max response is -1.63% (inactive). With `CC(=O)c1ccc(NC(=O)Nc2ccc([N+](=O)[O-])cc2C)cc1`, the max response was -0.717% (inactive). For `O=C(Nc1ccc(Cl)cc1)Nc1ccc(C(=O)N2CCOCC2)cc1`, the max response is 15.1% (inactive).

As to `CC(=O)c1ccc(NC(=O)Cn2c(=O)oc3ccccc32)cc1`, the max response was 0.709% (inactive). On to `CC(=O)Oc1ccc2c(C)c(CC(C)O)c(=O)oc2c1` (stereo unspecified), for which the max response is -8.36% (inactive). With `CCCCOc1ccc(-c2ncc(C(=O)OCC)c(N)n2)cc1` the figure was 42.2% (active); with `O=C(C1CCCO1)N(Cc1ccccc1)c1ccccc1` (stereo unspecified), -0.517% (inactive). With `O=C(Nc1ccc(NC(=O)c2cccs2)cn1)c1ccco1`, the max response is 51.1% (active).

Take `CCc1nnc(NC(=O)CCC(=O)O)s1`: the max response is -1.47% (inactive). Take `O=C(NCC1CC1)C1(C(F)(F)F)C/C(=C\CCO)CCCO1` (stereo unspecified): the max response is -3.88% (inactive). Turning to `Cc1ccc(C)c(N2CCN(C(=O)Cn3ncn4cccc4c3=O)CC2)c1`, the max response is -1.35% (inactive). In the case of `CCCCOP(=O)(c1ccc(N(C)C)cc1)C(O)c1cc(OC)ccc1OC` (stereo unspecified), the max response is -3.9% (inactive). Take `COc1ccc(S(=O)(=O)NCCc2cc3ccc(C)c(C)c3[nH]c2=O)cc1`: the max response was -6.24% (inactive). As to `COc1ccc(-n2nc3c(N4CCC(C(=O)NCc5ccccc5)CC4)nnc(C)c3c2C)cc1`, the max response was -13.3% (inactive). As to `CCc1nnc(NC(=O)c2nc3nccc(C)n3n2)s1`, the max response is -2.71% (inactive). Take `COC(=O)c1cccc(N2C(=O)C3C4C=CC(CC4)C3C2=O)c1` (stereo unspecified): the max response was -3.45% (inactive).

In the case of `COc1ccc(NC(=O)c2ccc(OC)cc2)cc1`, the max response is 45.1% (active). Consider `O=[N+]([O-])c1cccc(/C([O-])=C(/C(=S)Nc2ccccc2F)[n+]2ccccc2)c1`, for which the max response was 44.3% (active). Regarding `c1ccc2cc3c(NCCN4CCOCC4)ccnc3cc2c1`, the max response is -2.42% (inactive).

`Cc1cccc(NC(=O)c2ccc3ccccc3n2)n1`: the max response is 56.4% (active).

Turning to `COc1cccc(CNS(=O)(=O)c2ccc3c(c2)CC(C)N3C(=O)C2CCC2)c1` (stereo unspecified), the max response is 8.91% (inactive). With `Cc1cccc[n+]1CC(=O)c1ccccc1` the figure was 0.405% (inactive); with `COc1cc(/C=C/C(=O)O)cc(S(=O)(=O)Nc2ccccc2SC)c1OC`, -2.09% (inactive); with `CCCCc1ccc(NC(=S)N2CCCC(CO)C2)cc1` (stereo unspecified), 39.3% (active). For `CN(C)c1ccc(/C=C2\NC(=S)N(Cc3ccccc3)C2=O)cc1`, the max response is 16.3% (active).

On to `NC(=S)N/N=C/c1coc2cc(Cl)ccc2c1=O`, for which the max response is -4.85% (inactive). In the case of `Cc1ccccc1NC(=O)CCNS(=O)(=O)c1ccc2[nH]c(=O)oc2c1`, the max response is -2.26% (inactive). Take `Cc1ccc(S(=O)Cc2ccc(C(=O)N3CCN(C4CCCCC4)CC3)o2)cc1` (stereo unspecified): the max response is 0.779% (inactive).

`CC(CCc1ccccc1)NC(=O)c1cnc(Cl)c(Cl)c1` (stereo unspecified): the max response was -1.25% (inactive). Turning to `COCCN(C(=O)CCC(=O)Nc1nccs1)C(C(=O)NCCC(C)C)c1ccc(F)cc1` (stereo unspecified), the max response was -2.06% (inactive). Consider `CCN1/C(=C/c2ccc3ccc(C)cc3[n+]2CC)Sc2ccccc21`, for which the max response was 11.9% (active). Consider `O=C(C1CC1)N1N=C(c2ccc(Br)cc2)CC1(O)C(F)(F)F` (stereo unspecified), for which the max response was -6.68% (inactive). With `Cc1nnc(SCC(=O)N2CCc3ccccc32)n1-c1ccccc1` the figure was -1.58% (inactive); with `CCCC(=O)N(CCN1CCOCC1)c1nc2ccc(OCC)cc2s1`, 16.6% (inactive); with `Cc1cc(NS(=O)(=O)c2ccc(NC(=O)c3cccnc3)cc2)nc(C)n1`, 1.8% (inactive). Take `Cc1cc(NC(=O)Nc2ccc(Cl)cc2)n(-c2ccccc2)n1`: the max response is 1.95% (inactive). Regarding `Cc1ccc2c(CSc3nncs3)cc(=O)oc2c1`, the max response is 26.8% (active). On to `COC(=O)c1ccc(C(=O)OC)c(NC(=S)N2CCCCC2)c1`, for which the max response is 1.84% (inactive). For `COc1cc(C(CCN2CCN(c3ccccc3)CC2)c2c(OC)cc(OC)c3ccc(=O)oc23)cc(OC)c1OC` (stereo unspecified), the max response is -1.52% (inactive) and 15.6% (inactive). To `CCOC(=O)N1CCC(N2Cc3cccc(C(=O)Nc4c(C)cccc4CC)c3C2=O)CC1` belongs -3.86% (inactive).

As for `CN(C)c1ccc(N/C=C/C(=O)C(F)(F)F)cc1`, the max response was 55.6% (active). As to `CC(NC(=O)CCCC1CCCCC1)c1ccc(S(N)(=O)=O)cc1` (stereo unspecified), the max response is -1.75% (inactive). With `CCNC(=O)COC(=O)CCNC(=O)c1cccc(C)c1`, the max response was 10.1% (inactive). On to `Cc1ccccc1CN1CCC(C(=O)Nc2ccc(Oc3cccnc3)cc2)CC1`, for which the max response is 1.17% (inactive). To `Cc1[nH]c2ccccc2c1C(=O)CSCC(=O)O` belongs -0.861% (inactive); to `C/C(=N\Nc1ncc(Cl)cc1Cl)c1ccc(S(=O)(=O)NCc2ccco2)cc1`, 113% (active). With `COc1cccc(CNC(=O)Cc2csc(Nc3nc(=S)[nH]c4ccccc34)n2)c1`, the max response was 10.3% (inactive).

Regarding `CSc1ncccc1C(=O)NCc1ccccc1Cl`, the max response was 2.57% (inactive). On to `COc1ccc(S(=O)(=O)NC(C)C(=O)Nc2cccc([N+](=O)[O-])c2)cc1` (stereo unspecified), for which the max response is 5.76% (inactive). Turning to `O=C(Nc1ccccc1)N1CCN(C(=O)Nc2ccccc2)CC1`, the max response is -0.439% (inactive). Consider `Cn1c(SCC(=O)N2CCCCC2)nc2c(c1=O)SCC2`, for which the max response is 9.54% (inactive). As to `Cc1ccc(CN2CCC(N3CCC(C(=O)NCC4CCCO4)CC3)CC2)o1` (stereo unspecified), the max response was 4.92% (inactive).

On to `COc1ccc([C@H]2[C@H](C(C)=O)N3N=Cc4ccccc4C3C23C(=O)OC(C)(C)OC3=O)cc1` (stereo partly specified), for which the max response is 12.2% (inactive). With `Cc1nc(-c2ccc(Cl)cc2)sc1C(=O)CBr` the figure was 24.4% (active). For `CCN1C(=O)c2cccc3c(S(=O)(=O)Nc4ccccc4O)ccc1c23`, the max response is 9.32% (inactive). `Cc1csc(Nc2ccc(Cl)cc2)[n+]1-c1ccc(Cl)cc1`: the max response was 8.25% (inactive). With `Cc1occc1C(=O)Nc1nnc(C2CCCCC2)s1` the figure was 17.4% (active); with `O=S(=O)(Nc1cccc(Oc2ccc(Cl)cc2)n1)c1ccc(F)cc1`, -1.16% (inactive).

(Values after PubChem BioAssay AID2314 (National Center for Advancing Translational Sciences (NCATS), 2010).)
